Screening results: PubChem BioAssay, National Center for Advancing Translational Sciences (NCATS)
LDHA block: LDHA (human) enzyme inhibition; P00338; purified LDHA, NADH/diaphorase-resazurin fluorescence; stronger effect = lower value; activity change, % (values are at about 110 or 230 µM); 0.15% of 480,000 active; AID 1347041; in the data active = activity change below about -30%; inconclusive = mostly about -25% to -30%;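 note: plate controls were DMSO wells for no effect and wells without enzyme for full effect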
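LDH5 2 nM; NADH 0.06 mM, pyruvate 0.2 mM; 200 mM Tris pH 7.4, EDTA, Tween-20; 5 min RT. Detection: diaphorase 0.133 mg/mL + resazurin 37 µM, fluorescence ex540/em590 at 0 and 20 min; normalized to enzyme-free and DMSO wells.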
TRPML1 blocker: blocks the human TRPML1 channel; activity change, negative = inhibition, % (no concentration beside the values); 0.02% of 390,000 active; TRPML1-inducible cells, Ca2+ dye fluorescence, FDSS; stronger effect = lower value; inhibition of EC80 agonist-evoked calcium signal; in the data active = activity change below about -50%; inconclusive = between about -30% and that limit;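 note: stimulus is agonist 54-4 at its EC80 concentration; % is set by controls: 0 for no effect and ±100 for the full control effect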
Target sequence (Q9GZU1 whole entry, looked up): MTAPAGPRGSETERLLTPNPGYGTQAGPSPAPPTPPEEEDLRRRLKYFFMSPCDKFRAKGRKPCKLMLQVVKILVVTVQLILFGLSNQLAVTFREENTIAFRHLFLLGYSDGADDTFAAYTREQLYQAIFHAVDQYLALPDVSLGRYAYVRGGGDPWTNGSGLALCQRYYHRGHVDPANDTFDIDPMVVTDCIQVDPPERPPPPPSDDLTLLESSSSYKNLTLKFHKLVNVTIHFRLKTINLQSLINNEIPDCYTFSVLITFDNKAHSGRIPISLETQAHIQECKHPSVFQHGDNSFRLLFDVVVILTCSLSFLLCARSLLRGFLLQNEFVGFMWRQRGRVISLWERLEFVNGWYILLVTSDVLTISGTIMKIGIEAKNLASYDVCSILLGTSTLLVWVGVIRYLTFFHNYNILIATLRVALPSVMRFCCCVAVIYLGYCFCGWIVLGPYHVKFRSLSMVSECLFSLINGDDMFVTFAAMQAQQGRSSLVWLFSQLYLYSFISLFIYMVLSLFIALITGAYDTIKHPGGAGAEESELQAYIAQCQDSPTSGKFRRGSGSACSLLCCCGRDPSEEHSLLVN
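TRPML1-DL cells, Tet-induced overnight (~16 h, 37 °C) at 1,500 cells/well, were loaded with Ca8 no-wash dye plus quencher for 45-90 min at room temperature. Compounds were pinned during FDSS kinetic reading; agonist 54-4 at EC80 (4 uM final) then added.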
TRPV1 agonist: activates the human vanilloid receptor TRPV1. TRPV1-expressing cells, Fluo-8 calcium influx, agonist mode. Q8NER1. activation, % at 8.33 µM. 0.19% of 320,000 active; in the data active = activation above about 80%; inconclusive = between about 30% and that limit; note: 0% is about no effect
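Fluo-8 calcium influx in TRPV1-expressing cells, kinetic read (ex 480/em 520 nm). Compound added and read 3 min for agonist activity, followed by capsaicin at EC20 final and 2 min further read for enhancement.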
TRPML1 agonist: activates the human TRPML1 channel. Q9GZU1. TRPML1-expressing cells, Ca2+ dye fluorescence, FDSS. activation, % (concentration not given with the values). 0.12% of 410,000 active. AID 624414; in the data active = activation above about 50%; inconclusive = mostly about 30% to 49%; note: 0% is about no effect
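Tet-induced TRPML1-DL cells, 1,500 per well, cultured overnight, were loaded with a no-wash Ca2+ dye for 45–90 min. Calcium fluorescence was recorded on the FDSS for 110 s after compound addition, before the EC80 agonist (4 uM 54-4) was added.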
TRPV1 potentiator: potentiators of human vanilloid receptor 1 (TRPV1); Q8NER1; TRPV1-expressing cells, Fluo-8 calcium influx, capsaicin EC20 potentiation; potentiation, % at 8.33 µM; 0.02% of 320,000 active; in the data active = potentiation above about 80%; inconclusive = between about 30% and that limit; note: 0% is about no effect
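TRPV1-expressing cells were cultured overnight at 35.5C and loaded with Fluo-8 calcium dye for 40 to 90 min at room temperature. After a 10 s baseline, compound was added and calcium influx was read kinetically for 3 min (ex 480/em 520 nm).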
Starred values were filed as active, the others as inactive; ? = inconclusive; / = no result given; ! = not active in a repeat. Hits are enriched below; roughly 0.41% of the tested compounds scored in any of these assays.

SMILES	LDHA block	TRPML1 blocker	TRPV1 agonist	TRPML1 agonist	TRPV1 potentiator
Cc1c(OCC(=O)N2CCC(C(=O)O)CC2)ccc2c1oc(=O)c1ccccc12	-11	/	-1	/	?
Cc1cc(C)c2oc(C(=O)N3CCOC34CCN(C)CC4)cc(=O)c2c1	6	/	/	/	/
O=C(O)c1cnc(-c2ccccc2)nc1	0	/	/	/	/
Cc1oc(-c2ccc(Cl)cc2)nc1CS(=O)CC(=O)NCCN1CCOCC1 (stereo not drawn)	10	/	/	/	/
CCC(C)c1ccc(S(=O)(=O)N2CCN(CC(O)CN3CCOCC3)CC2)cc1 (stereo not drawn)	-33*	14	2	-1	?
Cc1ccc(S(=O)(=O)Nc2ccc(Nc3nccn4c(-c5ccc6ccccc6c5)cnc34)cc2)cc1	-87*	/	/	-1	/
CC(C)(C)NC(=O)C(=O)NCc1ccccn1	-2	-1	0	0	2
CCN1CCN(CCOCCOc2ccccc2-c2ccccc2)CC1	/	/	-1	/	-2
CCc1cc(=O)n(CC(=O)N2CCCCC2CC)c(-c2ccccc2)n1 (stereo not drawn)	0	/	/	/	/
CC(C)(C)OC(=O)N1CCC(c2c(C(=O)N3CCN(C4CCCCC4)CC3)cnn2-c2ccc(F)cc2)CC1	-3	-13	4	0	-5
COc1ccc(OC)c(C(=O)N(C)C2CCCN(Cc3ccccc3F)C2)c1 (stereo not drawn)	-4	7	-2	0	17
Cc1csc(N2N=C(c3ccccc3)CC2c2ccc(Cl)cc2)n1 (stereo not drawn)	-14	/	/	/	/
O=C(CC1SC(c2cc3ccccc3oc2=O)=NC1=O)Nc1ccc2ccccc2c1 (stereo not drawn)	34	/	/	/	/
O=C(CN1CCCCC1)Nc1c(-c2ccccc2)c2cc(Br)ccc2[nH]c1=O	4	/	/	/	/
c1cc2c3c(cccc3c1)/C(=N/OCC1CO1)C2 (stereo not drawn)	-31*	/	/	/	/
CCCC(c1nnnn1Cc1cccs1)N1CCN(c2nc3ccccc3s2)CC1 (stereo not drawn)	-6	-18	-2	61*	?
Cn1nc(-c2ccccc2)c(N2CCCCC2)cc1=O	-14	26	?	2	-19
Nc1nc(CN2CCN(C(=O)c3ccccc3Cl)CC2)nc2ccccc12	4	/	/	/	/
COc1cc2nc(-c3ccc(C)cc3)oc(=O)c2cc1OC	-30*	/	/	/	/
CCn1cc(C(=O)N2CCN(C)CC2c2ccccc2)c2ccccc21 (stereo not drawn)	1	/	/	/	/
O=C(NCc1ccc(F)cc1)C1CCCN(c2nc3ccsc3c(=O)s2)C1 (stereo not drawn)	-9	1	83*	0	-20
CSc1ccccc1C(=O)Nc1c(C)cc(C)cc1C	-32*	/	/	/	/
CCC(c1nnnn1-c1c(C)cccc1C)N1CCN(C/C=C/c2ccccc2)CC1 (stereo not drawn)	-10	/	/	0	/
CCN(c1ccccc1)S(=O)(=O)c1ccc(OC)c(NC(=O)CN(C)C)c1	-32*	-3	1	2	6
CCN(CC)c1ccc(NS(=O)(=O)c2ccc3c(c2)CCCC3)cc1C(=O)O	4	/	/	/	/
SMILES	LDHA block	TRPML1 blocker	TRPV1 agonist	TRPML1 agonist	TRPV1 potentiator
O=C(c1cc(COc2ccc(F)cc2Cl)on1)N1CCCCCC1	-1	7	25	0	-13
Cc1ccc2c(c1)nnn2C1CCN(C(=O)NCc2ccccc2)CC1	-4	-9	89*	-1	-13
CCOC(=O)CC1C(=O)NCCN1c1nc2ccc(C)cn2c(=O)c1/C=C1\SC(=S)N(C(C)CC)C1=O (stereo not drawn)	/	/	139*	/	-5
O=C(/C=C/c1cccc2ccccc12)N1CCOCC1	-10	-1	92*	1	-19
Cn1c(=O)c(NCCO)c2c3c(cccc31)C(=O)c1ccccc1-2	-1	-4	/	93*	/
O=C(Nc1cc([N+](=O)[O-])ccc1O)c1cccc(NC(=O)c2ccco2)c1	-45*	7	2	0	?
CCCCC1=CC2=CC(=O)C(C)(OC(=O)CC)C(=O)C2=CN1CCc1ccccn1 (stereo not drawn)	10	-54*	0	0	-6
CCCCC1CCC(C(=O)Nc2ccc(OC)c3ncccc23)CC1 (stereo not drawn)	-30*	/	/	/	/
COc1ccc(Oc2ncnc3c2oc2ccccc23)cc1	-1	15	/	2	/
Cc1ncoc1C(=O)NC1CC(C)(C)Cc2c1cnn2-c1ccc(F)cc1 (stereo not drawn)	0	-2	85*	0	2
CC(N)c1ccc(OC(F)F)cc1 (stereo not drawn)	5	/	/	/	/
CCN(C(=O)c1cccs1)c1ccccc1C	-4	/	/	/	/
CN1CCN(S(=O)(=O)c2ccc(N(C)Cc3ccc(OC(F)F)cc3)c([N+](=O)[O-])c2)CC1	-4	-9	7	53*	2
Cc1noc(C(=O)Nc2ccc(C#N)cc2)c1Cl	-4	2	23	-1	-2
O=[N+]([O-])c1cccc(CN2CCN(Cc3ccco3)CC2)c1	-43*	19	-1	1	1
c1ccc(-c2csc(N3CCN(c4ccccn4)CC3)n2)cc1	-6	4	101*	0	-5
CCOC(=O)[C@H]1[C@H]2COc3ccc(Cl)cc3[C@@H]2N2C(=O)c3ccc(Cl)cc3NC(=O)[C@@]12C	-10	23	87*	1	0
C=CCOc1c(Br)cc(CNc2ccc3[nH]c(=O)[nH]c3c2)cc1OCC	5	11	87*	0	-1
COc1cc(/C=C/C(=O)CC(=O)/C=C/c2ccc(O)c(OC)c2)ccc1O	-10	1	?	55*!	7
Cc1cccc(N2CCN(C(=O)c3ccccn3)CC2C)c1 (stereo not drawn)	0	5	?	-1	-23
CCOc1cc(/C=C2\C(=O)ON=C2c2ccccc2)ccc1OC	-61*	/	-1	/	3
CC1CCN(S(=O)(=O)c2ccc(C(C)C)cc2)CC1	-3	-10	-2	115*	0
CCCn1c(Br)nc2c(=O)n(C)c(=O)n(C)c21	-7	/	/	/	/
Cc1ccc(Nc2ncnc3c2oc2ccccc23)cc1	-6	-6	93*	2	-6
O=C(O)c1sc2cccc(Cl)c2c1Cl	-8	1	83*	0	-8
SMILES	LDHA block	TRPML1 blocker	TRPV1 agonist	TRPML1 agonist	TRPV1 potentiator
Cc1ccc(Cl)cc1NC(=O)COc1ncnc2ccccc12	0	/	/	/	/
C=CCCC(=O)N1CCN(C(=O)c2ccc(C(F)(F)F)cc2)CC1	-7	/	/	/	/
Cc1ccc(NC(=O)CN2C(=O)N/C(=C/c3cccn3-c3ccc(C(=O)O)cc3)C2=O)cc1	-30*	-10	-6	1	14
Cc1ccc(C2=NS(=O)(=O)N(C)C(C(=O)NCc3cccs3)=C2)cc1	-2	8	92*	0	7
CCc1ccc(-c2csc(Nc3ccc(C(=O)O)c(O)c3)n2)cc1	4	/	/	/	/
COc1ccc(C(=O)Nc2nc3ccccc3s2)cc1	0	-1	96*	4	-2
Cc1cc(C)cc(N2Cc3ccccc3C2)c1	-2	1	8	0	-12
O=C(NN1CCOCC1)c1ccn(COc2c(Cl)cccc2Cl)n1	-4	/	/	/	/
O=C(c1cc(COc2ccc(F)cc2Cl)on1)N1CCC(c2ccncc2)CC1	-3	34	86*	1	5
